# Paper PMC12820563, “FoxP3 forms a head-to-head dimer in vivo and stabilizes its multimerization on adjacent microsatellites”
# Whole data set: some 16,000 sequences, median “rpm ratio (pull-down/input)” near 0.94, cut for the highest 2% near 1.7. The sample as a whole holds a higher share of the highest values than the screen did.
# Molecular target: T1, MBP-FoxP1dN (Mus musculus, UniProt P58462 326-579)
# T1 sequence: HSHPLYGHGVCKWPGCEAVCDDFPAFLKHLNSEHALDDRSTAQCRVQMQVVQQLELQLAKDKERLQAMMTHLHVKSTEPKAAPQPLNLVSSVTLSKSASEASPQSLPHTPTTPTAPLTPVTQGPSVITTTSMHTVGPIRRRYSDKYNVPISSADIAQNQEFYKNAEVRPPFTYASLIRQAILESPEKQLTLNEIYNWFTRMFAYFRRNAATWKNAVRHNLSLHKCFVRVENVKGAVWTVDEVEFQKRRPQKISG
# Assay: PD-seq (MBP pull-down with sequencing); 20 mM Tris-HCl pH 7.5, 100 mM NaCl, 1.5 mM MgCl2, 0.4 uM protein, 0.1 uM dsDNA library, 30 min, room temperature, amylose pull-down; high values mean tight binding
# Details: protein: recombinant; tags: His6-MBP; chain copies: 2; dsDNA, one strand shown
# How it was run: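 Mouse FoxP3 or FoxP1 fragment lacking the N-terminus, His6-MBP-tagged and expressed in E. coli, was incubated at 0.4 µM with 0.1 µM Klenow-filled degenerate double-stranded DNA library for 30 min at room temperature in Tris pH 7.5 buffer with NaCl and MgCl2. Complexes captured on amylose resin were washed three times and their DNA sequenced on Illumina. Binding is reads-per-million enrichment of pull-down over input, replicates pooled.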
row,Sequence,binding signal
1,GATGATTGTTCTCCCAGCTGATGAATTAAGGTGCTCGAGTAAACAAATTTTCCTAATCTTTCTGTTCAAGCGCCATCTAC,0.849 RPM ratio (pull-down/input)
2,GATGATTGTTCTCCCAGCTGATGAATTTCTTTCGTCGAGTAAACAAATTTTCCTAATCTTTCTGTTCAAGCGCCATCTAC,0.887 RPM ratio (pull-down/input)
3,GATGATTGTTCTCCCAGCTGATGAATTAGCCGTATCGAGTAAACAAATTTTCCTAATCTTTCTGTTCAAGCGCCATCTAC,0.934 RPM ratio (pull-down/input)
4,GATGATTGTTCTCCCAGCTGATGAATTATTGTAATCGAGTAAACAAATTTTCCTAATCTTTCTGTTCAAGCGCCATCTAC,1.91 RPM ratio (pull-down/input)
5,GATGATTGTTCTCCCAGCTGATGAATTGTGATTATCGAGTAAACAAATTTTCCTAATCTTTCTGTTCAAGCGCCATCTAC,1.74 RPM ratio (pull-down/input)
6,GATGATTGTTCTCCCAGCTGATGAATTGACTTCTTCGAGTAAACAAATTTTCCTAATCTTTCTGTTCAAGCGCCATCTAC,0.996 RPM ratio (pull-down/input)
7,GATGATTGTTCTCCCAGCTGATGAATTTGTTCTTTCGAGTAAACAAATTTTCCTAATCTTTCTGTTCAAGCGCCATCTAC,1.3 RPM ratio (pull-down/input)
8,GATGATTGTTCTCCCAGCTGATGAATTACTATTATCGAGTAAACAAATTTTCCTAATCTTTCTGTTCAAGCGCCATCTAC,1.87 RPM ratio (pull-down/input)
9,GATGATTGTTCTCCCAGCTGATGAATTTGTTGACTCGAGTAAACAAATTTTCCTAATCTTTCTGTTCAAGCGCCATCTAC,2.35 RPM ratio (pull-down/input)
10,GATGATTGTTCTCCCAGCTGATGAATTACACAGATCGAGTAAACAAATTTTCCTAATCTTTCTGTTCAAGCGCCATCTAC,1.18 RPM ratio (pull-down/input)
11,GATGATTGTTCTCCCAGCTGATGAATTTATATGATCGAGTAAACAAATTTTCCTAATCTTTCTGTTCAAGCGCCATCTAC,1.14 RPM ratio (pull-down/input)
12,GATGATTGTTCTCCCAGCTGATGAATTATAACCCTCGAGTAAACAAATTTTCCTAATCTTTCTGTTCAAGCGCCATCTAC,0.997 RPM ratio (pull-down/input)
13,GATGATTGTTCTCCCAGCTGATGAATTAGACTTCTCGAGTAAACAAATTTTCCTAATCTTTCTGTTCAAGCGCCATCTAC,0.789 RPM ratio (pull-down/input)
14,GATGATTGTTCTCCCAGCTGATGAATTGATGACCTCGAGTAAACAAATTTTCCTAATCTTTCTGTTCAAGCGCCATCTAC,1.02 RPM ratio (pull-down/input)
15,GATGATTGTTCTCCCAGCTGATGAATTTCGCAAGTCGAGTAAACAAATTTTCCTAATCTTTCTGTTCAAGCGCCATCTAC,0.831 RPM ratio (pull-down/input)
16,GATGATTGTTCTCCCAGCTGATGAATTATTTGTATCGAGTAAACAAATTTTCCTAATCTTTCTGTTCAAGCGCCATCTAC,2 RPM ratio (pull-down/input)
17,GATGATTGTTCTCCCAGCTGATGAATTCAAGATCTCGAGTAAACAAATTTTCCTAATCTTTCTGTTCAAGCGCCATCTAC,0.814 RPM ratio (pull-down/input)

row,Sequence,binding signal
1,GATGATTGTTCTCCCAGCTGATGAATTATTCTGATCGAGTAAACAAATTTTCCTAATCTTTCTGTTCAAGCGCCATCTAC,0.97 RPM ratio (pull-down/input)
2,GATGATTGTTCTCCCAGCTGATGAATTACACACATCGAGTAAACAAATTTTCCTAATCTTTCTGTTCAAGCGCCATCTAC,1.48 RPM ratio (pull-down/input)
3,GATGATTGTTCTCCCAGCTGATGAATTCTAATTGTCGAGTAAACAAATTTTCCTAATCTTTCTGTTCAAGCGCCATCTAC,1.29 RPM ratio (pull-down/input)
4,GATGATTGTTCTCCCAGCTGATGAATTTGTTTATTCGAGTAAACAAATTTTCCTAATCTTTCTGTTCAAGCGCCATCTAC,2.89 RPM ratio (pull-down/input)
5,GATGATTGTTCTCCCAGCTGATGAATTCCATTACTCGAGTAAACAAATTTTCCTAATCTTTCTGTTCAAGCGCCATCTAC,0.874 RPM ratio (pull-down/input)
6,GATGATTGTTCTCCCAGCTGATGAATTATCTTTATCGAGTAAACAAATTTTCCTAATCTTTCTGTTCAAGCGCCATCTAC,1.09 RPM ratio (pull-down/input)
7,GATGATTGTTCTCCCAGCTGATGAATTGCAAAGCTCGAGTAAACAAATTTTCCTAATCTTTCTGTTCAAGCGCCATCTAC,1.09 RPM ratio (pull-down/input)
8,GATGATTGTTCTCCCAGCTGATGAATTCGTCTACTCGAGTAAACAAATTTTCCTAATCTTTCTGTTCAAGCGCCATCTAC,0.938 RPM ratio (pull-down/input)
9,GATGATTGTTCTCCCAGCTGATGAATTAGACGCGTCGAGTAAACAAATTTTCCTAATCTTTCTGTTCAAGCGCCATCTAC,0.99 RPM ratio (pull-down/input)
10,GATGATTGTTCTCCCAGCTGATGAATTCCCGTTTTCGAGTAAACAAATTTTCCTAATCTTTCTGTTCAAGCGCCATCTAC,0.97 RPM ratio (pull-down/input)
11,GATGATTGTTCTCCCAGCTGATGAATTTCTGTTGTCGAGTAAACAAATTTTCCTAATCTTTCTGTTCAAGCGCCATCTAC,2.16 RPM ratio (pull-down/input)
12,GATGATTGTTCTCCCAGCTGATGAATTCGGCTCCTCGAGTAAACAAATTTTCCTAATCTTTCTGTTCAAGCGCCATCTAC,0.747 RPM ratio (pull-down/input)
13,GATGATTGTTCTCCCAGCTGATGAATTAGTAGTATCGAGTAAACAAATTTTCCTAATCTTTCTGTTCAAGCGCCATCTAC,1.2 RPM ratio (pull-down/input)
14,GATGATTGTTCTCCCAGCTGATGAATTAATGTCCTCGAGTAAACAAATTTTCCTAATCTTTCTGTTCAAGCGCCATCTAC,0.913 RPM ratio (pull-down/input)
15,GATGATTGTTCTCCCAGCTGATGAATTTCTATGATCGAGTAAACAAATTTTCCTAATCTTTCTGTTCAAGCGCCATCTAC,0.89 RPM ratio (pull-down/input)
16,GATGATTGTTCTCCCAGCTGATGAATTCCCTTTCTCGAGTAAACAAATTTTCCTAATCTTTCTGTTCAAGCGCCATCTAC,0.783 RPM ratio (pull-down/input)
17,GATGATTGTTCTCCCAGCTGATGAATTAGCAGGATCGAGTAAACAAATTTTCCTAATCTTTCTGTTCAAGCGCCATCTAC,0.814 RPM ratio (pull-down/input)
